Test results published in PubChem BioAssay (NCATS).
Values joined by “and” are separate entries in the source; they are usually repeats but may differ in a detail not shown here. Identical values can stand only once. Records with an inconclusive call do not appear. Active and inactive are the calls of the source. Unless noted, the call rests on the fitted dose curve; in most records, active means well fitted curve in the direction sought with a large enough effect; inconclusive means small, poorly fitted or top-dose-only effect, or another doubt; inactive means no such curve, though single readings can be large; an effect the other way counts as inactive or inconclusive.

Tests used:
[1] = molecular target: Alpha-galactosidase A (Homo sapiens) (UniProt P06280); test: Counterscreen for Glucocerebrosidase Inhibitors: qHTS Assay for Human alpha-Galactosidase at pH 4.5 (AID 992); conditions: purified enzyme, fluorogenic substrate; series mostly up to 76.9 µM; further: 0% is about no effect
In short: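 Quantitative HTS: compounds tested from 0.7 nM up to 77 uM against 2 nM enzyme with 80 uM 4-MU alpha-D-galactopyranoside. The 20 min room-temperature reaction is stopped with 1M NaOH/1M glycine, pH 10.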

[2] = molecular target: alpha-glucosidase (Oryza sativa, rice) (UniProt Q653V4); test: Counterscreen for Glucocerebrosidase Inhibitors: qHTS Assay for Rice alpha-Glucosidase at pH 5.0 (AID 997); conditions: rice alpha-glucosidase enzyme activity; series mostly up to 76.9 µM;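 further: 0% = full activity with enzyme and -100% = basal without enzyme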
In short: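 Rice alpha-glucosidase (4 nM final) with 400 uM 4-methylumbelliferyl-alpha-D-glucopyranoside in citrate buffer pH 5.0, 20 min at room temperature, stopped at pH 10; fluorescence 365/440 nm, compounds 0.7 nM–77 uM, AC50 from Hill fits.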

[3] = molecular target: Alpha-galactosidase (Coffea arabica) (UniProt Q42656); test: Counterscreen for Glucocerebrosidase Inhibitors: qHTS Assay for Coffee Bean alpha-Galactosidase at pH 5.9 (AID 998); conditions: coffee bean alpha-galactosidase enzyme assay; series mostly up to 76.9 µM;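 further: plate controls were uninhibited enzyme for no effect and no-enzyme basal signal for full effect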
In short: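 Green coffee bean enzyme (2 nM) with 4-methylumbelliferyl alpha-D-galactopyranoside (80 uM) in 50 mM citric acid, 0.005% Tween-20, pH 5.9, 20 min at room temperature; compounds 0.7 nM–77 uM. Stopped at pH 10, fluorescence Ex365/Em440; Hill-fit AC50.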

[4] = qHTS Assay for Lipid Storage Modulators (AID 1519; calls by dose curve; on activity change, negative = inhibition: on the % scale 0 is the no-effect control and ±100 the full control effect); conditions: Drosophila S3 cells, BODIPY lipid droplet/cell ratio, laser cytometry, cells loaded with oleic acid
In short: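 Cells seeded at 5,000 per well were treated with compounds over a concentration series and loaded with oleic acid (400 uM, as added). Lipid droplet fluorescence (488 nm excitation, 500-530 nm channel) was read by laser-scanning cytometry and normalized to 20 uM Triacsin C.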

[5] = molecular target: DNA repair nuclease/redox regulator APEX1 (Homo sapiens) (UniProt P27695); test: qHTS Validation Assay for Inhibitors of the Human Apurinic/apyrimidinic Endonuclease 1 (APE1) (AID 1705;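 further: TAMRA fluorescence gain over two minutes as APE1 cuts a quenched THF abasic duplex; on the % scale 0 is the no-effect control and ±100 the full control effect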); conditions: purified APE1 endonuclease activity, fluorescence, titration; series mostly up to 57.1 µM
In short: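 Fluorogenic double-stranded THF abasic-site substrate (5'-TAMRA/3'-BHQ-2), 50 nM final. Enzyme preincubated with compound 15 min at room temperature, then substrate added. Kinetic fluorescence (ex 525/em 598 nm) read three times at 60 s intervals; activity taken as third-minus-first read difference.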

[6] = Counterscreen for APE1 Inhibitors: Fluorescent Dye Displacement Validation Assay (AID 1707); conditions: fluorescent dye displacement from DNA; series mostly up to 57.1 µM;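 further: plate controls were ThO with dsDNA and no compound for no effect and ThO without dsDNA for full effect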
In short: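 Compounds are scored by their ability to displace Thiazole Orange (250 nM) from a 50 nM TAMRA-tagged duplex bearing a tetrahydrofuran abasic site. Buffer is 50 mM Tris-HCl pH7.5, 50mM NaCl, 2 mM MgCl2, 0.01% Tween-20.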

[7] = qHTS for differential inhibitors of proliferation of Plasmodium falciparum line 7G8 (AID 1815); conditions: Plasmodium falciparum 7G8 proliferation inhibition; series mostly up to 28.7 µM;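 further: parasite growth measured after three days of incubation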; further: potency means the concentration at half of the fitted maximal effect;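 on activity change, negative = inhibition: plate controls were vehicle wells for no effect and reference inhibitor wells for full effect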
[8] = qHTS for differential inhibitors of proliferation of Plasmodium falciparum line GB4 (AID 1816); conditions: Potency: Plasmodium falciparum GB4 proliferation inhibition; series mostly up to 28.7 µM;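 further: parasite growth measured after 72 h incubation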; further: potency means the concentration at half of the fitted maximal effect;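 on activity change, negative = inhibition: 0% = vehicle DMSO and -100% = reference inhibitor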
[9] = qHTS for differential inhibitors of proliferation of Plasmodium falciparum line 3D7 (AID 1876); further: potency means the concentration at half of the fitted maximal effect; conditions: P. falciparum 3D7 proliferation inhibition; series mostly up to 28.7 µM
[10] = qHTS for differential inhibitors of proliferation of Plasmodium falciparum line D10 (AID 1877); conditions: series mostly up to 28.7 µM;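 further: parasites grown with compound for 72 h before DNA staining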; further: potency means the concentration at half of the fitted maximal effect;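 on activity change, negative = inhibition: plate controls were vehicle wells for no effect and reference inhibitor wells for full effect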
[11] = qHTS for differential inhibitors of proliferation of Plasmodium falciparum line Dd2 (AID 1882); conditions: Potency: Plasmodium falciparum Dd2 proliferation inhibition; series mostly up to 28.7 µM; further: nearly all actives have a fitted effect of over 65% in size; further: potency means the concentration at half of the fitted maximal effect;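 on activity change, negative = inhibition: compound exposure of 72 h on infected erythrocytes; plate controls were DMSO vehicle for no effect and 0.29 µM artemisinin for full effect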
In short: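 SYBR Green I DNA fluorescence read-out, ex 485/em 535 nm. Signals were normalized to 0.29 uM artemisinin and DMSO wells, then corrected using vehicle-only plates flanking each stack. Parasite growth ran 72 h in erythrocytes before lysis.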

[12] = qHTS for differential inhibitors of proliferation of Plasmodium falciparum line W2 (AID 1883); conditions: Potency: Plasmodium falciparum W2 proliferation inhibition; series mostly up to 28.7 µM;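 further: parasites grown with compound for 72 h before lysis and staining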; further: potency means the concentration at half of the fitted maximal effect;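 on activity change, negative = inhibition: 0% = vehicle wells and -100% = control inhibitor wells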
[13] = qHTS for differential inhibitors of proliferation of Plasmodium falciparum line HB3 (AID 1886); conditions: Potency: Plasmodium falciparum HB3 proliferation inhibition; series mostly up to 28.7 µM;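 further: parasites grown with compound for 72 h before SYBR Green readout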; further: potency means the concentration at half of the fitted maximal effect;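 on activity change, negative = inhibition: plate controls were vehicle for no effect and reference inhibitor for full effect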
[14] = Validation of Assay for Modulators of Lamin A Splicing (AID 1459; active means well fitted curve in the direction sought with a large enough effect in the signal ratio; the % refers to the signal ratio;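 further: cells exposed to compound for two days before reading; 0% is about no effect; ratio rise marks activators and ratio drop marks inhibitors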); conditions: Lamin A splicing dual RFP/GFP fluorescence reporter; series mostly up to 9.22 µM
In short: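 S3 HeLa stably expressing lamin A-EGFP splicing minigene and DsRed2, 600 cells/well in Opti-MEM with 2% FBS, treated 48 h at 37C; laser-scanning cytometry gives GFP/RFP total intensity ratio; ancitabine positive control, 0.5% DMSO vehicle.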

[15] = qHTS Assay for Modulators of Human Peripheral Myelin Protein 22 (PMP22) Expression/Activity (AID 1967; active means well fitted curve in the direction sought with a large enough effect in the signal ratio; the % refers to the signal ratio;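 further: 0% = untreated cells and 100% end not stated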); conditions: Cell-based PMP22 reporter, dual-color luciferase ratio, mouse Pmp22 promoter in mouse Schwann cells; series mostly up to 115 µM
In short: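 Mouse MSC80 Schwann cells carrying Pmp22 promoter–green click beetle luciferase plus EF-alpha–red luciferase control, dosed 24 h at 37 °C. Dual-filter luminescence, overlap-corrected; %Activity from green/red ratio normalised to untreated cells, concentration-response curves fitted.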

[16] = molecular target: Endonuclease 4 (Escherichia coli (strain K12)) (UniProt P0A6C1); test: Counterscreen for APE1 Inhibitors: qHTS Validation Assay for Inhibitors of Endonuclease IV (AID 1708); further: on the % scale 0 is the no-effect control and ±100 the full control effect; conditions: E. coli endonuclease IV, DNA cleavage fluorescence; series mostly up to 57.1 µM
In short: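 Cleavage of a quenched abasic-site DNA duplex (50 nM, 5'-TAMRA, 3'-BHQ-2) by 2 nM enzyme is followed as fluorescence increase. Compounds are preincubated with enzyme 15 min at room temperature before substrate addition.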

[17] = Cell Viability - LYMP2-026 (AID 989); conditions: LYMP2-026 lymphoblastoid cell viability, qHTS; series mostly up to 92.2 µM;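 further: cells exposed to compound for 24 h at 37 °C; on the % scale 0 is the no-effect control and ±100 the full control effect; nearly all actives have a fitted effect of over 50% in size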
In short: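 Concentration-dependent loss of intracellular ATP in human lymphoblastoid cells after 24 hr at 37 C, quantified by luciferase luminescence. AC50 derived from standard Hill equation.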

[18] = Cell Viability - LYMP1-002 - Assay at 24 hr (AID 993); conditions: LYMP1-002 lymphoblastoid cells viability; series mostly up to 92.2 µM; further: on the % scale 0 is the no-effect control and ±100 the full control effect
In short: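 qHTS, LYMP1-002 lymphoblastoid, 24 h cpd, 37 C, CellTiter-Glo ATP luminescence; AC50 via Hill eq.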

[19] = Cell Viability - LYMP1-002 - Assay at 40 hr (AID 994); conditions: LYMP1-002 lymphoblastoid cell viability; series mostly up to 92.2 µM;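 further: 0% = DMSO only and full inhibition = 92 µM tetraoctylammonium bromide; nearly all actives have a fitted effect of over 60% in size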
In short: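 Viability in the human lymphoblastoid line was measured as intracellular ATP via CellTiter-Glo after 40 hr compound exposure. Tetraoctylammonium bromide served as positive control.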

[20] = qHTS Assay for Identification of Small Molecule Inducers of Hypoxia Response (AID 2120; active means well fitted curve in the direction sought with a large enough effect in the signal ratio, with a control signal flat, not every such curve was filed as active; the % refers to the signal ratio; further: 0% is about no effect); conditions: hypoxia response reporter cells, beta-lactamase ratio readout; series mostly up to 104 µM
In short: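 Induction of beta-lactamase reporter activity was measured in CellSensor HRE-bla ME-180 cells after 17 h compound treatment at 37 degrees C, using CCF4 substrate and the 460nm/530nm emission ratio to derive AC50 values.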

[21] = measured here: cell count channel max response
[22] = measured here: lipid channel max response

DNA repair nuclease/redox regulator APEX1 (Homo sapiens), sequence (P27695 whole entry, looked up): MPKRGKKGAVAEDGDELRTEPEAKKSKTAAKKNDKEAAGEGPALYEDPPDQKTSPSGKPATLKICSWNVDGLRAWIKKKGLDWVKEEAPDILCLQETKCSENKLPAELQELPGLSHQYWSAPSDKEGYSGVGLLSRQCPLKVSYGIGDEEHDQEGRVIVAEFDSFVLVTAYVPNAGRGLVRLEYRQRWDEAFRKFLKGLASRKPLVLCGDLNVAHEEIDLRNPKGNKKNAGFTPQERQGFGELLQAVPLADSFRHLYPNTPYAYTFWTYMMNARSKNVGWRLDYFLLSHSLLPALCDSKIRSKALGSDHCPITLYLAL
Alpha-galactosidase A (Homo sapiens), sequence (P06280 whole entry, looked up): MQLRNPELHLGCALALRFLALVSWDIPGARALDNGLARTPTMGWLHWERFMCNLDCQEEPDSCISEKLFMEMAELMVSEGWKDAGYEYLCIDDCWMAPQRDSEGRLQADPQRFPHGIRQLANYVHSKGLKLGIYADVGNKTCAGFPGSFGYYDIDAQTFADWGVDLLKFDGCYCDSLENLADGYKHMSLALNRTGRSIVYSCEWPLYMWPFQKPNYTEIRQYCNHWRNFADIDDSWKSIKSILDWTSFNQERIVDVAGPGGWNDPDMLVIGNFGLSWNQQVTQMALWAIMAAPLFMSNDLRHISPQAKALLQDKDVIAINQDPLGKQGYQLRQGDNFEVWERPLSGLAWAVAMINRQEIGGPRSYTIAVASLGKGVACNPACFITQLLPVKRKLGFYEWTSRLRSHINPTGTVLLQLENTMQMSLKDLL
Alpha-galactosidase (Coffea arabica), sequence (Q42656 whole entry, looked up): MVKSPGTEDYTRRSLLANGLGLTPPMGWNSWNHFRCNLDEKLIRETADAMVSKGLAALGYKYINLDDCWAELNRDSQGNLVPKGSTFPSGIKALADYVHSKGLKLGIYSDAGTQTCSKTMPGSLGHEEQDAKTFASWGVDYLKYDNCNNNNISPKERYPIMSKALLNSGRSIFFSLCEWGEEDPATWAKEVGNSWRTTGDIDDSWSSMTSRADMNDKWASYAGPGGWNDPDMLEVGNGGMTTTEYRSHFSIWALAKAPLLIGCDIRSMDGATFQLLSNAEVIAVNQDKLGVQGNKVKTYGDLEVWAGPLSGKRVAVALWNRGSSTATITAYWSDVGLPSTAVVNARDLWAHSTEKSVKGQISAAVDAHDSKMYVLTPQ

Fc1ccc(C(OCCN2CCN(CCCc3ccccc3)CC2)c2ccc(F)cc2)cc1
-18.7%: max response [4, 21]
inactive: outcome [1] | outcome [2] | outcome [3] | activity change, negative = inhibition ([4]; at 25.7 µM (top of the series)) -2.3% | outcome [5] | Potency [6]
-16.6%: max response [4, 22]
active: Potency [7] 3.98 µM | Potency [8] 3.98 µM | Potency [9] 7.08 µM | Potency [10] 12.6 µM | Potency [11] 7.94 µM | Potency [12] 2.82 µM | Potency [13] 4.47 µM

O=[N+]([O-])c1cc([As](=O)(O)O)ccc1O
-1.97% and 10%: max response [4, 21]
0.435% and 19.2%: max response [4, 22]
inactive: activity change, negative = inhibition ([4]; at 25.7 µM (top of the series)) 0.724% | activity change, negative = inhibition ([4]; at 57.5 µM (top of the series)) 3.89%

O=C1NCN(c2ccccc2)C12CCN(CC1COc3ccccc3O1)CC2 (centres undefined)
12.8%: max response [4, 22]
active: Potency [7] 8.91 µM | Potency [12] 10 µM
inactive: outcome [14] | activity change, negative = inhibition ([4]; at 57.5 µM (top of the series)) 1.66% | outcome [5] | Potency [6] | Potency [11] | outcome [15]
10.9%: max response [4, 21]

Cc1ncc(CNC(=O)N(CCCl)N=O)c(N)n1
9.89%: max response [4, 21]
18%: max response [4, 22]
inactive: outcome [1] | outcome [2] | outcome [3] | activity change, negative = inhibition ([4]; at 57.5 µM (top of the series)) 4.94% | outcome [5] | Potency [6] | outcome [16] | Potency [7] | Potency [8] | Potency [9] | Potency [10] | Potency [11] | Potency [12] | Potency [13]

CCCC(C)(COC(N)=O)COC(=O)NC(C)C (centres undefined)
29.5% and 22.2%: max response [4, 22]
20.3% and 29.2%: max response [4, 21]
inactive: outcome [17] | outcome [1] | Potency [18] | Potency [19] | outcome [2] | outcome [3] | activity change, negative = inhibition ([4]; at 57.5 µM (top of the series)) 3.44% and -3.03% | outcome [5] | Potency [6] | outcome [16] | Potency [7] | Potency [8] | Potency [9] | Potency [10] | Potency [11] | Potency [12] | Potency [13] | outcome [20]

CCCN1CCC[C@@H]2Cc3[nH]ncc3C[C@H]21
-11.8% and 9.61%: max response [4, 22]
inactive: outcome [1] | outcome [2] | outcome [3] | activity change, negative = inhibition ([4]; at 25.7 µM (top of the series)) -0.566% | activity change, negative = inhibition ([4]; at 57.5 µM (top of the series)) -0.922%
-11.1% and 10.4%: max response [4, 21]

CCn1cc(C(=O)O)c(=O)c2ccc(C)nc21
inactive: outcome [1] | outcome [2] | outcome [3] | outcome [14] | activity change, negative = inhibition ([4]; at 25.7 µM (top of the series)) 1.82% | outcome [5] | Potency [6] | outcome [16] | outcome [15]
0.934%: max response [4, 22]
0.0975%: max response [4, 21]

Cc1cc2c(C(C)C)c(O)c(O)c(C=O)c2c(O)c1-c1c(C)cc2c(C(C)C)c(O)c(O)c(C=O)c2c1O
-19.7%: max response [4, 22]
inactive: activity change, negative = inhibition ([4]; at 57.5 µM (top of the series)) -15.2%
-14.5%: max response [4, 21]

Cc1ccc(-c2nc3ccc(C)cn3c2CC(=O)N(C)C)cc1
4.31%: max response [4, 22]
1.87%: max response [4, 21]
inactive: activity change, negative = inhibition ([4]; at 57.5 µM (top of the series)) 1.62%
